# Only a selection was taken, and hits are over-represented in it overall.
# TDP1 cell CPT = DT40-hTDP1 cell growth loss with CPT | Potency, µM (titrated, usually from 46.2 µM), for the others: at the top dose activity change, negative = growth inhibition, hits mostly inhibitors | 420,000 tested, 12% active | AID 686979 | chicken DT40 Tdp1-/-;hTDP1 cells + 20 nM CPT, ATP luminescence, 48 h; further: potency means the concentration at half of the fitted maximal effect; nearly all actives have a fitted effect of over 55% in size
#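 Chicken DT40 Tdp1-/- cells stably complemented with human TDP1 were seeded at 400 cells/well in medium containing 20 nM camptothecin, exposed to pin-transferred compounds, and grown at 37 °C for at least 48 hr. Viability was read as ATP luminescence.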
# DT40 TDP1 no CPT = qHTS for Inhibitors of human tyrosyl-DNA phosphodiesterase 1 (TDP1): qHTS in cells in absence of CPT | DT40 Tdp1-/- hTDP1 cells, no CPT, ATP luminescence, 48 h | Potency, µM (series often up to 46.2 µM), for the others: at the top dose activity change, negative = growth inhibition, actives largely listed as inhibitors | 420,000 tested, 15% active | AID 686978, 2013; further: potency means the concentration at half of the fitted maximal effect; nearly all actives have a fitted effect of over 55% in size
#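 Luminescent ATP content (CellTiter-Glo) served as the growth readout. Knockout chicken DT40 cells expressing human TDP1 were exposed to compounds without camptothecin for a minimum 48 hr at 37 °C.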
# IL1B secr inh = inhibitors of inflammasome signaling (IL-1 beta secretion); 360,000 tested, 4.7% active; THP-1 LPS/ATP IL-1B secretion, AlphaLISA, 16 h; active compounds read low; activity change, % at 57.5 µM; in the data active means activity change below about -50%; inconclusive means mostly about -30% to -49%
#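 Secreted IL-1B measured by AlphaLISA bead assay after 16 h compound exposure of THP-1 cells; compounds (final up to 57.5 uM) added 1 h before LPS (250 ng/mL) and ATP (1.25 mM) stimulation; lower signal means less secretion.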
# HT1080 IDH1KD tx = kills HT-1080 cells with IDH1 knockdown. HT-1080 IDH1 knockdown viability, ATP luminescence, 48 h. Potency, µM (titrated, usually from 46.1 µM), inactives show top-dose activity, negative = toxicity, most hits filed as cytotoxic. 360,000 tested, 2% active;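 further: potency means the concentration at half of the fitted maximal effect; 0% = DMSO wells and -100% = cell-free medium wells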
#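 Assay cells: HT-1080 with IDH1 knockdown, 750 per well, RPMI/5% FBS. Exposure: 48 h at 37 °C following 2 h pre-incubation. Read: CellTiter-Glo luminescence; fitted concentration-response, curve class assigned.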
# HT1080-NT tox = kills 2HG-producing HT-1080-NT fibrosarcoma cells | 360,000 tested, 1.6% active | HT-1080-NT fibrosarcoma viability, CellTiter-Glo ATP luminescence, 48 h | Potency, µM (doses to about 46.1 µM), without a hit: at the highest dose activity, negative = less viability, hits mostly cytotoxic | AID 686970;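 further: NT is the 2HG producing partner of a matched IDH1 knockdown line; potency means the concentration at half of the fitted maximal effect; 0% = DMSO-treated cells and -100% = media-only wells without cells; nearly all actives have a fitted effect of over 55% in size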
#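 Read-out is CellTiter-Glo luminescence after 10 minutes at room temperature, following 48 hours' compound treatment of HT-1080-NT cells (750 cells/well, RPMI, 5% FBS, 37 degrees C).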
# ALOX12 inh = blocks human arachidonate 12S-lipoxygenase; purified 12hLO, xylenol orange hydroperoxide absorbance; Potency, µM (series often up to 108 µM), for the others: at the top dose activity change, negative = inhibition, most hits filed as inhibitors; 580,000 tested, 1.1% active; AID 1671190; further: potency means the concentration at half of the fitted maximal effect
# Target sequence (P18054 whole entry, looked up): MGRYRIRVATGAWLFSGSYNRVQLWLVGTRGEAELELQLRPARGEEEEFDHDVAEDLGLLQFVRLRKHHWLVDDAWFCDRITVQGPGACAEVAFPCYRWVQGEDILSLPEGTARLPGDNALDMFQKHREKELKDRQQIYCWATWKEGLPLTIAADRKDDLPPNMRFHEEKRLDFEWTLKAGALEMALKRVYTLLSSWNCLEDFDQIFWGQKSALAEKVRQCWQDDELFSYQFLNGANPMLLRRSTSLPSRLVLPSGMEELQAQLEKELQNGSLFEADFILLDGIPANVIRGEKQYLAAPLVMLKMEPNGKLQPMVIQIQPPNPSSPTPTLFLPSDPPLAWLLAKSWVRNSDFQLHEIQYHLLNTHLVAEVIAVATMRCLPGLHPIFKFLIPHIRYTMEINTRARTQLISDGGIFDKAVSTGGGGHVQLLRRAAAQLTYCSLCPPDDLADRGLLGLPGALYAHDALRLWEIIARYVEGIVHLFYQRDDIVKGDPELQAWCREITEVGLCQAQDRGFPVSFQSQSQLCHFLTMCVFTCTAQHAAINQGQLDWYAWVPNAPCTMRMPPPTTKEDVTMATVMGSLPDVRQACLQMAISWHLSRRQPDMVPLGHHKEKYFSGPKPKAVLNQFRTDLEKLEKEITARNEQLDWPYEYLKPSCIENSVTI
#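 Hydroperoxide product was detected by ferrous iron/xylenol orange as the 573 to 405 nm absorbance ratio. Arachidonic acid at 40 uM (final) was turned over for 30 min at room temperature by 150 nM human 12hLO, pH 7.0 Hepes buffer, after 15 min compound preincubation.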
# Starred values were filed as active, the others as inactive; i = inactive; ? = inconclusive; nt = not tested or not shown; [ ] = remark or other dose. Unless noted, the call rests on the fitted dose curve; in most records, active means well fitted curve in the direction sought with a large enough effect; inconclusive means small, poorly fitted or top-dose-only effect, or another doubt; inactive means no such curve, though single readings can be large; an effect the other way counts as inactive or inconclusive. Unless noted, on the % scale 0 is the no-effect control and ±100 the full control effect.
SMILES,TDP1 cell CPT,DT40 TDP1 no CPT,IL1B secr inh,HT1080 IDH1KD tx,HT1080-NT tox,ALOX12 inh
COc1ccc(C(=O)N2CCN(c3ccc(NC(=O)c4cccs4)cc3)CC2)cc1,?,?,?,5%,1%,64%
O=C(Nc1cccc(Cl)c1)[C@@H]1COCC(=O)N1Cc1ccccc1,nt,nt,nt,nt,nt,35%
Cc1ccc(-n2ncc3c(Nc4cccc(Cl)c4)ncnc32)c(C)c1,?,?,nt,nt,nt,-23%
CN=C1c2c(-c3ccccc3)c3cc(OC)ccc3n2CCN1C,23µM*,18µM*,?,?,-28%,-18%
COc1ccc(-c2nc(NC(=O)C3CC(=O)N(c4ccc5c(c4)OCCO5)C3)sc2C)cc1 (stereo not drawn),6.3µM*,6.3µM*,17,?,?,-10%
COc1ccc2nc(NC(=S)N(C)C)sc2c1,4.6µM*,4.6µM*,95,-20%,-2%,7.9µM*
CCCN(C(=O)C1CCCN(c2ncnc3c2nc2n3CCCCC2)C1)c1ccc(F)cc1 (stereo not drawn),18µM*,21µM*,46,8%,6%,0%
Cc1cc(C(F)(F)F)c2c(C)nn(-c3ccccc3)c2n1,-27%,?,7,0%,-8%,0%
COc1ccc(-c2sc3ccc(N4CCOCC4)cc3c2C#CC(C)(C)O)cc1,21µM*,9.2µM*,38,0%,4%,?
COc1ccccc1CC(=O)N1CCCN(c2cc(-c3ccccc3)[nH]n2)CC1,nt,nt,nt,nt,nt,31%
Clc1ccc(CNc2ncnc3[nH]ncc23)c(Cl)c1,?,16µM*,-54*,-1%,-3%,-11%
CC(C)c1ccc(NC(=O)N2CCC(c3nc4ccccc4o3)CC2)cc1,21µM*,18µM*,-16,5%,-13%,24%
Cc1ccccc1-c1nc(CN2C(=O)CSc3ccc(S(=O)(=O)N4CCCC4)cc32)c(C)o1,nt,nt,nt,nt,nt,-7%
O=C(Nc1cccnc1)c1cc(-c2ccccc2F)cc2c1OCCN2Cc1cccnc1,nt,nt,nt,nt,nt,29%[176 µM]
Nc1ccc(C(=O)NN2C(=O)[C@H](Cl)C2c2ccc(Cl)cc2)cc1 (stereo partly drawn),3.7µM*,3.7µM*,-104*,18µM*,?,?
Cc1cc(S(=O)(=O)Nc2ccc3c(c2)n(C)c(=O)n3C)ccc1F,21µM*,29µM*,-18,-6%,-1%,-14%
CCS(=O)(=O)c1nc(S(=O)(=O)c2ccc(Cl)cc2)c(NCc2ccc(Cl)cc2)s1,?,?,nt,nt,nt,-16%
CCCc1n[nH]c(=S)n1Cc1ccco1,-4%,-5%,18,-1%,0%,-8%
Cc1cc(CN(C)C(=O)c2cc(COc3cncc(Cl)c3)on2)on1,nt,nt,nt,nt,nt,1%
Nn1c(Cc2cccc3ccccc23)nnc1SCc1c(F)cccc1Cl,?,-29%,-28,0%,2%,-5%
O=C(CCS(=O)(=O)Cc1ccccc1)Nc1nnc(C(F)(F)F)s1,?,?,23,?,?,6%
Cc1nn(-c2ccccc2)c(C)c1C(=O)NCCc1ccccc1,-8%,-12%,-26,18%,3%,3%
COc1cccc(C2CC(c3ccccc3Cl)Nc3ncnn32)c1 (stereo not drawn),26µM*,?,?,-3%,-2%,15%
COc1ccc2c(COC(=O)CNC(=O)C34CC5CC(CC(C5)C3)C4)cc(=O)oc2c1,-8%,?,25,8%,3%,-17%
COc1ccc(OC)c(NC(=O)c2ccccc2N(Cc2ccccc2)S(C)(=O)=O)c1,15µM*,?,?,0%,-1%,-30%
SMILES,TDP1 cell CPT,DT40 TDP1 no CPT,IL1B secr inh,HT1080 IDH1KD tx,HT1080-NT tox,ALOX12 inh
CC(=O)NCc1ccc(-c2csc(Nc3cccc(C(F)(F)F)c3)n2)o1,nt,nt,nt,nt,nt,10µM*
O=C(CCCCl)NC(=S)Nc1cc(C(F)(F)F)ccc1N1CCOCC1,?,15µM*,?,-13%,-16%,?
O=C(CN1CCN(c2ccccc2F)CC1)Nc1ccccc1F,?,-5%,12,19%,9%,10%
Cc1cc(OC(C)C(=O)N(Cc2ccco2)C2CCS(=O)(=O)C2)cc(C)c1Cl (stereo not drawn),?,21µM*,-28,12%,0%,nt
Cc1cc(/C=N/NC(=O)C(=O)NCc2ccccn2)c(C)n1-c1ccccc1,4%,2%,2,1%,-18%,-2%
Cc1ccc(NC(=O)/C=C/c2cccs2)c([N+](=O)[O-])c1,13µM*,23µM*,-17,-22%,?,-21%
COc1cccc2c(=O)cc(C)n(CC(=O)Nc3ccccc3C)c12,?,15µM*,4,-17%,-10%,2%
CCOc1ccc(CCN2C(=S)N([C@@H](Cc3ccccc3)CN3CCC[C@@H]3CN3C(=S)NC[C@@H]3CC(C)C)C[C@@H]2Cc2ccccc2)cc1,?,15µM*,-17,17%,-10%,?
O=C(CSCC(=O)N1CCN(c2ccccc2)CC1)Nc1nc(-c2ccc(Cl)s2)cs1,?,?,-26,-3%,-1%,-7%
COc1ccc(C)cc1NC(=O)Nc1ccccc1,-18%,-19%,?,0%[9.24 µM],0%,?
COc1cc(/C=C(/C#N)C(=O)Nc2ccc(C)cc2)ccc1Oc1nc(Cl)ncc1F,23µM*,16µM*,0,?,?,-25%
CN(Cc1ccccc1)C(=O)CSc1nc2c(c(C(F)(F)F)n1)CCc1ccccc1-2,29µM*,?,?,1%,0%,?
CC(C)O/C(=N\S(=O)(=O)c1ccc(Cl)cc1)c1ccccc1,-3%,-9%,6,-2%,14%,-11%
CN(C)S(=O)(=O)c1cccc(NC(=O)CCc2nc3sc4c(c3c(=O)[nH]2)CCCC4)c1,16µM*,?,-12,-15%,-15%,249%
O=C1NC2(CCN(S(=O)(=O)c3cccs3)CC2)Oc2ccccc21,nt,nt,nt,nt,nt,27%
COCCn1c(SCC(=O)c2ccc3c(c2)OCCO3)nnc1-c1ccoc1C,15µM*,10µM*,21,0%,3%,7%
CCOc1ccccc1N1CC(O)=C(c2nc3ccccc3s2)C1=N,3.3µM*,4.1µM*,13,2.8µM*,2.8µM*,-2%[57.4 µM]
COc1ccc(C(C)(C)C)cc1NC(=O)COc1ccc(-c2nnco2)cc1,?,?,-50*,-8%,-7%,2%
O=C(/C(=C/c1cccnc1)n1ccnc1)c1ccc(Cl)cc1Cl,16µM*,15µM*,?,-8%,5%,94%
COc1ccc(CCNC(=O)C2CCN(C(=O)c3cccs3)CC2)cc1,-5%,-21%,34,8%,3%,-8%
O=C(Nc1cccc(Cl)c1Cl)c1cc(S(=O)(=O)N2CCC3(CC2)OCCO3)ccc1F,?,23µM*,nt,nt,nt,-19%

# Screening data (PubChem)
